Source: PubChem (National Center for Advancing Translational Sciences (NCATS))
Sampled rows, rich in hits. Any-hit rate of the full collection: about 11%.
Vaccinia mCherry: qHTS for Stage-Specific Inhibitors of Vaccinia Orthopoxvirus: mCherry Reporter Primary qHTS | Vaccinia virus mCherry reporter infection, fluorescence | Potency, µM (series often up to 36.5 µM), inactives show top-dose activity change, negative = inhibition, actives largely listed as inhibitors | actives 0.63% (n = 310,000); calls by dose curve; tested in A549 cells; further: on the % scale 0 is the no-effect control and ±100 the full control effect; nearly all actives have a fitted effect of over 35% in size
Pf growth 96h: Primary qHTS for delayed death inhibitors of the malarial parasite plastid, 96 hour incubation. Potency, µM (top dose mostly 28.7 µM), for the others: at the highest dose activity change, negative = inhibition, most hits filed as inhibitors. AID 504834, 2011. actives 6.9% (n = 320,000). P. falciparum luciferase reporter growth, 96 h; further: on the % scale 0 is the no-effect control and ±100 the full control effect
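Erythrocytes infected with luciferase-expressing P. falciparum were dispensed at 2% hematocrit and 0.05% parasitemia (final), then incubated with compounds 96 hours at 37 C in 5% CO2. Luminescence after detection reagent addition reported growth.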
Vaccinia Venus: qHTS for Stage-Specific Inhibitors of Vaccinia Orthopoxvirus: Venus Reporter Primary qHTS; Vaccinia virus Venus reporter expression, fluorescence; Potency, µM (titrated, usually from 36.5 µM), for inactives: at the highest dose activity change, negative = inhibition, actives largely listed as inhibitors; actives 0.46% (n = 330,000); calls by dose curve; tested in A549 cells; further: on the % scale 0 is the no-effect control and ±100 the full control effect; nearly all actives have a fitted effect of over 30% in size
HCV inh: qHTS Assay for Inhibitors of Hepatitis C Virus (HCV). Huh7.5.1 HCVcc-Cre infection, luciferase reporter, 44 h. Potency, µM (titrated, usually from 41.8 µM), for inactives: at the highest dose activity change, negative = inhibition, most hits filed as inhibitors. actives 3.4% (n = 340,000); further: on the % scale 0 is the no-effect control and ±100 the full control effect
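HCVcc-Cre virus at an moi near 0.5 was added right after compound to cells cultured 4 h from seeding (1,000 cells/well). Luciferase activity was determined 44 h later, 15 min after substrate addition at RT.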
Pf growth 48h: Primary qHTS for delayed death inhibitors of the malarial parasite plastid, 48 hour incubation; P. falciparum luciferase growth in erythrocytes, 48 h; Potency, µM (highest dose often 28.7 µM), for inactives: top-dose activity change, negative = inhibition, hits mostly inhibitors; actives 5.9% (n = 310,000); AID 504832, 2011; further: on the % scale 0 is the no-effect control and ±100 the full control effect
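In quantitative HTS format, infected erythrocytes bearing luciferase-reporter parasites were treated for a single generation at 37 C. Luminescence after adding detection reagent served as the growth measure.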
NS1 inh: qHTS Assay for Inhibitors of Influenza NS1 Protein Function; Potency, µM (doses to about 46.1 µM), without a hit: at the top dose activity, positive = more growth; actives 0.4% (n = 270,000); calls by dose curve; further: actives are rising curves; nearly all actives have a fitted effect of over 50% in size
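Read-out: OD600 growth recovery of NS1-expressing budding yeast. Cells grown overnight at 30C in -URA glucose medium, washed, resuspended and diluted 1:100 in 2% galactose assay medium, pH 6.0. Same strain lacking NS1 served as positive control.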
Numbers without * were called inactive; i = inactive; ? = inconclusive; / = no result shown; ! = repeats disagree; [ ] = dose if it differs, or a comment. Unless noted, the call rests on the fitted dose curve; in most records, active means well fitted inhibition curve with a large enough effect; inconclusive means small, poorly fitted or top-dose-only effect, or another doubt; inactive means no such curve, though single readings can be large or run the other way. Potency means the concentration at half of the fitted maximal effect.

SMILES	Vaccinia mCherry	Pf growth 96h	Vaccinia Venus	HCV inh	Pf growth 48h	NS1 inh
C=C(C)CSc1nc2sc3c(c2c(=O)n1-c1ccccc1)CCN(C)C3	-10.7%	0.828µM*	?	?	1.47µM*	?
CCN1/C(=C2\OC(=S)N(C)C2=O)C=Cc2ccccc21	i	47.1%	-7.8%	-2.3%	11.2%	/
CCc1ccc(CN(C)CC(=O)Nc2ccc(S(=O)(=O)N3CCOCC3)cc2)cc1	/	?	/	-16.2%	10.4µM*	/
Cc1cc2c(cc1C)N(C(=O)CCl)CCN2C(=O)CCl	-20.0%	/	-6.2%	3.98µM*	/	/
FC(F)(F)c1cccc(OCCN2CCN(Cc3ccccc3)CC2)c1	-1.0%	10.4µM*	-8.6%	28.6%	11.9%	5.2%
O=C(NCc1ccc2c(c1)OCO2)c1ccc2c(c1)N(Cc1ccc(F)cc1)C(=O)c1ccccc1S2=O (configuration not stated)	6.1%	/	5.2%	/	/	/
CCOC(=O)N1CCN(C(=O)c2cn(CC)c3ccc(S(=O)(=O)N4CCCC4)cc3c2=O)CC1	/	?	/	6.7%	-12.3%	-8.2%
Cc1ccccc1NC(=O)Cc1nc(CSc2nnc(C3CCCCC3)n2N)cs1	/	7.38µM*	/	-4.6%	13.1µM*	3.9%
CC1(N2CCOCC2)C(=O)c2ccccc2C1=O	i	?	4.4%	9.9%	20.6%	7.3%
O=C(CC1NCCNC1=O)Nc1ccc(Cl)c(Cl)c1 (configuration not stated)	i	-2.8%	-7.5%	10.0%	23.0%	-0.2%
COc1cc(C#Cc2c(-c3ccccc3)n(C)c3ccccc23)cc(OC)c1	?	11.7µM*	3.5%	-28.2%[8.37 µM]	?	16.0%
CCCCN(C)CCNC(=O)c1cc2c(-c3cccc(OC)c3)nn(C)c2s1	-25.4%	-19.2%	-20.1%	?	1.47µM*	1.0%
COc1cccc(NC(=O)CN(C)C(=O)COc2ccccc2Cc2ccccc2)c1	-1.0%	5.22µM*	-13.3%	-28.7%	?	/
O=C(CN1C(=O)NC(Cc2ccccc2)C1=O)Nc1ccc(OC(F)F)cc1 (configuration not stated)	-7.0%	13.1µM*	-24.9%	13.3%	7.1%	/
N#CCN(N=Nc1ccccc1)c1ccccc1	/	-0.4%	/	12.5%	10.4µM*	-5.0%
COc1cccc(/C=N/NC(=O)Cn2nc(C)c([N+](=O)[O-])c2C)c1O	11.2µM*	?	?	?	11.7µM*	21.9%
COc1ccc(OC)c(N2C(=O)C(Cl)=C(N3CCCCC3)C2=O)c1	/	20.7%	/	15.4%	-1.4%	5.3%
CCCCNC(=S)NNC(=O)c1csc2ccccc12	?	40.6%	-7.2%	7.2%	/	-4.4%
CCOC(=O)c1c(-c2ccc(OC)cc2)oc2ccc(OCc3ccc(Br)cc3)cc12	-13.9%	/	6.9%	/	/	/
Cc1ccc(C(=O)c2c3ccc([N+](=O)[O-])cc3[n+]([O-])n2CCC(N)=O)cc1	?	0.0%	?	12.6µM*	-20.7%	28.1%
CCOc1ccc(-c2c(C#N)c(N)nc3sc(C(=O)c4ccccc4)c(N)c23)cc1	/	?	/	-5.1%	-6.7%	-2.7%
Cc1c(Cl)ccc2c(C(O)CBr)cc(-c3ccccc3)nc12 (configuration not stated)	-5.1%	/	-14.1%	10µM*	/	/
O=C(CC(=O)Nc1ccccn1)Nc1ccccn1	/	9.28µM*	/	7.7%	144.2%	-11.8%
Cc1c(C(=O)Nc2ccc(Cl)cc2)c2ccccn2c1C(=O)c1ccc(F)cc1	i	?	-5.6%	12.8%	/	9.9%
CN(C)c1cccc(C(=O)NCc2ccc3c(c2)OCO3)c1	?	?	-8.1%	-18.7%	?	-1.3%
SMILES	Vaccinia mCherry	Pf growth 96h	Vaccinia Venus	HCV inh	Pf growth 48h	NS1 inh
Cc1c(C(=O)Nc2ccc(Cc3ccncc3)cc2)cccc1[N+](=O)[O-]	-11.0%	25.7%	-20.7%	-13.6%	?	-16.5%
Cn1c(C(O)c2ccc(Br)cc2)nc(Cl)c1Cl (configuration not stated)	-1.8%	?	-9.1%	-2.9%	?	-1.6%
O=C(Nc1nnc(-c2ccc(F)cc2)o1)c1cc(Cl)sc1Cl	-4.8%	?	-11.2%	?	0.8%	-48.6%
N#Cc1c(NC(=O)CCn2cnc3ccccc3c2=O)oc(-c2ccccc2)c1-c1ccccc1	/	-8.4%	?	10µM*!	?	?
CCCn1nnc(NC(=O)c2ccccc2Cl)n1	i	/	-7.3%	1.9%	86.6%	-1.1%
COc1cc(C2CC(=O)Oc3c(C(CCN4CCOCC4)c4ccc(N(C)C)cc4)c(OC)cc(OC)c32)cc(OC)c1OC (configuration not stated)	i	?	-9.5%	12.8%	11.7µM*	-55.7%
COc1cccc(N2CCN(CC(=O)c3c[nH]c4ccc(OC)cc34)CC2C)c1 (configuration not stated)	/	?	-26.1%	7.4%	11.7µM*	?
CCCN1C(=O)/C(=C/c2ccco2)SC1=Nc1ccc(OC)cc1	-12.6%[1.46 µM]	?	-10.6%	?	10.4µM*	9.5%
CCOC(=O)c1c(N)n(C2CC(C)(C)NC(C)(C)C2)c2nc3ccccc3nc12	?	9.28µM*	?	9.0%	10.4µM*	-2.5%
Clc1ccccc1N1CCN(Cc2nnc(-c3ccccc3)o2)CC1	-3.6%	/	-3.3%	/	/	/
COc1ccc(C(=O)N2CCN(C3CCCCC3)CC2)c(OC)c1	-7.3%	/	-7.8%	/	-1.0%	?
O=C(Nc1ccc(N2CCCCC2)c(Cl)c1)c1ccc2c(c1)OCCO2	-17.0%	/	?	10µM*	11.6%	-5.6%
CC(C)N1CCc2c(sc(NC(=O)c3ccc([N+](=O)[O-])o3)c2C(N)=O)C1	/	4.65µM*	/	/	13.1µM*	-13.2%
Cc1ccc(CNC(=O)CN(Cc2cccs2)C(=O)C2(C)CC(=O)N=C3C=CC=CN32)cc1 (configuration not stated)	-8.0%	1.65µM*	-5.0%	-1.8%	10.7%	7.6%
COc1ccc(-n2c(C)cc(C(=O)CN3CCC(C)CC3)c2C)cc1	/	-27.1%	/	-4.0%	-3.6%	/
O=C(CSc1nc2ccccc2c(=O)n1-c1ccc(F)cc1F)c1c[nH]c2ccccc12	-12.5%	?	-21.0%	?	?	13.7%
